# Tests used:
# Assay in all cases: DAPPL (digital affinity profiling via proximity ligation, sequencing); 10 mM Tris-HCl pH 7.5, 50 mM NaCl, 1 mM DTT, 4% glycerol, room temperature, 30 min; GST-TFs on glutathione beads, 16-mer random dsDNA library, 0.1% formaldehyde crosslink after washing; high values mean tight binding
# [1] = target: T1, FLI1 (Homo sapiens, UniProt Q01543 1-452); details: protein: recombinant; tags: N-terminal GST; dsDNA, one strand shown
# T1 sequence: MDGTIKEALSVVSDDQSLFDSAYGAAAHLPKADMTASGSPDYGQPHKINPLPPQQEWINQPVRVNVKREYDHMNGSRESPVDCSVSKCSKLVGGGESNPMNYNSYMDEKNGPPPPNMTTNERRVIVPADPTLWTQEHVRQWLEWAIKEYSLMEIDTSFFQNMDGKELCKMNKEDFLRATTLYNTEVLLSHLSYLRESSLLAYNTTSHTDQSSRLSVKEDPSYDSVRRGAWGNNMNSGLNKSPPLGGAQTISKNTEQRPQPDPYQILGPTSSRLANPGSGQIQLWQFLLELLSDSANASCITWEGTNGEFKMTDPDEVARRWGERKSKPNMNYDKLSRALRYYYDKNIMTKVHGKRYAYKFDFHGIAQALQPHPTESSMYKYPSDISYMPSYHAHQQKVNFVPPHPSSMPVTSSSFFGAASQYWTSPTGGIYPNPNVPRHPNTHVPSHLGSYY
# How it was run: (§1)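 The binding signal reported is, for every hexamer, its read frequency for a factor over its read frequency for the tag-only sample. Reads came from pools of yeast-expressed, GST-fused human transcription factors on glutathione beads, barcoded with DNA and mixed with that sample, which were incubated with 200 nmole of a random double-stranded 16-mer DNA library in Tris/NaCl/DTT/glycerol buffer at room temperature for 30 min. After washing, the pools were crosslinked with 0.1% formaldehyde, proximity-ligated with BsaI/T4 ligase for 1 h at 37 °C, PCR-amplified and sequenced on an Illumina NextSeq500.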
# [2] = target: T2, ELK1 (Homo sapiens, UniProt P19419 1-428); details: protein: recombinant; tags: N-terminal GST; dsDNA, one strand shown
# T2 sequence: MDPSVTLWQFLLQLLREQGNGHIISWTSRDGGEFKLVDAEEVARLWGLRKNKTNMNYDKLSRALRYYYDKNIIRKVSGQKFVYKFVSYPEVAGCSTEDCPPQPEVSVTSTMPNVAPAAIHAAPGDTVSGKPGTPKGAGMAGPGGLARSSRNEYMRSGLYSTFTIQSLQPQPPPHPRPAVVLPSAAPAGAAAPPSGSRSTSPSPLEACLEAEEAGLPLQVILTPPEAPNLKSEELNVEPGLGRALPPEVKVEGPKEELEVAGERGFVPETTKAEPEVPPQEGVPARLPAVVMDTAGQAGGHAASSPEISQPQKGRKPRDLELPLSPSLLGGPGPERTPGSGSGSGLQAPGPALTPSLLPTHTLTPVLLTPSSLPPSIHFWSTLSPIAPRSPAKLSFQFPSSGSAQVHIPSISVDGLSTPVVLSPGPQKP
# How it was run: as §1
# [3] = target: T3, GABPA (Homo sapiens, UniProt Q06546 1-454); details: protein: recombinant; tags: N-terminal GST; dsDNA, one strand shown
# T3 sequence: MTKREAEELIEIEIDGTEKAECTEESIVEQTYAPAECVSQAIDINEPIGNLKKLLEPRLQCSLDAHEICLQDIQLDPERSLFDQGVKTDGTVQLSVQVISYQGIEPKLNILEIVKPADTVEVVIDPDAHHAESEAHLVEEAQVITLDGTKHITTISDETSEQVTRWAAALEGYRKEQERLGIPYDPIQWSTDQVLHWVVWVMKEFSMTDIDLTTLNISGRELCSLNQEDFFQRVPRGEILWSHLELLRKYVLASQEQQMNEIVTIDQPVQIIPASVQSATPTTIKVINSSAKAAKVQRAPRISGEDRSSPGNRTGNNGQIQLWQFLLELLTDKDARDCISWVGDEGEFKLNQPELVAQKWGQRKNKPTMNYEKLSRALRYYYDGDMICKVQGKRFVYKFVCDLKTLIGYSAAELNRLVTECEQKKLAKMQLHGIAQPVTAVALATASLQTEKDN
# How it was run: as §1
# [4] = target: T4, ERG (Homo sapiens, UniProt P11308 1-479); details: protein: recombinant; tags: N-terminal GST; dsDNA, one strand shown
# T4 sequence: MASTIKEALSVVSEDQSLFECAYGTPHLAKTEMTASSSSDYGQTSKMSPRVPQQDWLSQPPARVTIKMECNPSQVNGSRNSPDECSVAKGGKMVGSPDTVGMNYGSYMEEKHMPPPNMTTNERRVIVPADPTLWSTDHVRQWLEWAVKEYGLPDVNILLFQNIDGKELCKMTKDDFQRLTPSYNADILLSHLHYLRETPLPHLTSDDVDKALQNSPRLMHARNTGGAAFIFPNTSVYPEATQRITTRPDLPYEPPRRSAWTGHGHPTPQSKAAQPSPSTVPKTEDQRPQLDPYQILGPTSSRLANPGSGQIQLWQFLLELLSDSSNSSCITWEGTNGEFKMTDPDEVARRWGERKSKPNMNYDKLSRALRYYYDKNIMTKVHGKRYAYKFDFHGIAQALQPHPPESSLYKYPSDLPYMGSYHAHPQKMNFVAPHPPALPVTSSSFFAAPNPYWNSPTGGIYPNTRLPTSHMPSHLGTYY
# How it was run: as §1
# [5] = target: ELF1 (Homo sapiens, UniProt P32519 1-619); details: protein: recombinant; tags: N-terminal GST; dsDNA, one strand shown
# Chain of ELF1 (P32519 whole entry): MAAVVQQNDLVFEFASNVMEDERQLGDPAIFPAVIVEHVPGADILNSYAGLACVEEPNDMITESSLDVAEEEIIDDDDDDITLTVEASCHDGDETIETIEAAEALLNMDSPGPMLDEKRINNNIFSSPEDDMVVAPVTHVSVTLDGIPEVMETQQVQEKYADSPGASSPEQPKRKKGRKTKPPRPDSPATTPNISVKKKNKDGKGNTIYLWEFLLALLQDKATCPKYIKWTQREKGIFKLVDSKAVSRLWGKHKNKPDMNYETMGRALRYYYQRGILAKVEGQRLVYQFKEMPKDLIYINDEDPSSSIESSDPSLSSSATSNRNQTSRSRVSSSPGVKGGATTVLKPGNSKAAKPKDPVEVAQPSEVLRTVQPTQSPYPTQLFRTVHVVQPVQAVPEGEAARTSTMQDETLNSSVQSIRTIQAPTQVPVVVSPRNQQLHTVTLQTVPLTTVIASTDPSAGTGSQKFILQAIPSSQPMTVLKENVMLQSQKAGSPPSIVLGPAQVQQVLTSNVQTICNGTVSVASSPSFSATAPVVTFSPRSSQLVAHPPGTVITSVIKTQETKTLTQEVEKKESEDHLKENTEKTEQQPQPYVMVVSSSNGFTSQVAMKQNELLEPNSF
# How it was run: as §1
# [6] = target: T5, EHF (Homo sapiens, UniProt Q9NZC4 1-300); details: protein: recombinant; tags: N-terminal GST; dsDNA, one strand shown
# T5 sequence: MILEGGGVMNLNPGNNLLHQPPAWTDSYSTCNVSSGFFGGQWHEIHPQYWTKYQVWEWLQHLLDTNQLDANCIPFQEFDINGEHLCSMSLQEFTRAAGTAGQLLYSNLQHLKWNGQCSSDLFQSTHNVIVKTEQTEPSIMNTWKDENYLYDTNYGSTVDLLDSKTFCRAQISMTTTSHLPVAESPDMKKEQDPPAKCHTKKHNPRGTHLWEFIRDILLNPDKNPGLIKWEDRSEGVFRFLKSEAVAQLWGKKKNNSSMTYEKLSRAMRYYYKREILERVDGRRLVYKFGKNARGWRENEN
# How it was run: as §1
# [7] = target: SPI1 (Homo sapiens, UniProt P17947 1-270); details: protein: recombinant; tags: N-terminal GST; dsDNA, one strand shown
# How it was run: as §1
# [8] = target: SPIB (Homo sapiens, UniProt Q01892 1-262); details: protein: recombinant; tags: N-terminal GST; dsDNA, one strand shown
# Chain of SPIB (Q01892 whole entry): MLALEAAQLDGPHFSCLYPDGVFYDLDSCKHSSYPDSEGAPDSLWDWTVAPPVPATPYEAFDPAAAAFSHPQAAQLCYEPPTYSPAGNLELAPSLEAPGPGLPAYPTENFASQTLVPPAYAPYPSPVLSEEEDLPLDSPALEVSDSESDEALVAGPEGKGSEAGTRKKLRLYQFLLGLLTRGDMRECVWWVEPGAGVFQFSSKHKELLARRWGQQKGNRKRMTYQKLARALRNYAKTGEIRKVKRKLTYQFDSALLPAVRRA
# How it was run: as §1
# [9] = target: T6, ELK3 (Homo sapiens, UniProt P41970 1-407); details: protein: recombinant; tags: N-terminal GST; dsDNA, one strand shown
# T6 sequence: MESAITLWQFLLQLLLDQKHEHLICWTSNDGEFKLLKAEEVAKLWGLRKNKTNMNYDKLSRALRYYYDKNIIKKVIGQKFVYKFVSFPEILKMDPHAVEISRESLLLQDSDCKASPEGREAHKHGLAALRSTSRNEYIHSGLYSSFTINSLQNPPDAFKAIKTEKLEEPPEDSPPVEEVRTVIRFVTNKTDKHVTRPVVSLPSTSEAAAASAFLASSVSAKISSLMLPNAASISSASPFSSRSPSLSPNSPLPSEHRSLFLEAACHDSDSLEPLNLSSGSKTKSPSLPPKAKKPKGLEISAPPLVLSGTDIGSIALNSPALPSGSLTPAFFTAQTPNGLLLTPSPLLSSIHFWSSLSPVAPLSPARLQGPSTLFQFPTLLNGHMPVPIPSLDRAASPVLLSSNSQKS
# How it was run: as §1
# [10] = target: T7, FEV (Homo sapiens, UniProt Q99581 1-238); details: protein: recombinant; tags: N-terminal GST; dsDNA, one strand shown
# T7 sequence: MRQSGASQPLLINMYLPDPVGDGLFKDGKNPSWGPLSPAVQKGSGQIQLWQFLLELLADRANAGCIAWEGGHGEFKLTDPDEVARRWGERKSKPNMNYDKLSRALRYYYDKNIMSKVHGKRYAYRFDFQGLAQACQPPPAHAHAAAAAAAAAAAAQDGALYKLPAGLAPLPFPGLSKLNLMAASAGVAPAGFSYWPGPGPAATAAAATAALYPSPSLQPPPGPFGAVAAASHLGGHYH
# How it was run: as §1
# [11] = target: ETV5 (Homo sapiens, UniProt P41161 1-510); details: protein: recombinant; tags: N-terminal GST; dsDNA, one strand shown
# Chain of ETV5 (P41161 whole entry): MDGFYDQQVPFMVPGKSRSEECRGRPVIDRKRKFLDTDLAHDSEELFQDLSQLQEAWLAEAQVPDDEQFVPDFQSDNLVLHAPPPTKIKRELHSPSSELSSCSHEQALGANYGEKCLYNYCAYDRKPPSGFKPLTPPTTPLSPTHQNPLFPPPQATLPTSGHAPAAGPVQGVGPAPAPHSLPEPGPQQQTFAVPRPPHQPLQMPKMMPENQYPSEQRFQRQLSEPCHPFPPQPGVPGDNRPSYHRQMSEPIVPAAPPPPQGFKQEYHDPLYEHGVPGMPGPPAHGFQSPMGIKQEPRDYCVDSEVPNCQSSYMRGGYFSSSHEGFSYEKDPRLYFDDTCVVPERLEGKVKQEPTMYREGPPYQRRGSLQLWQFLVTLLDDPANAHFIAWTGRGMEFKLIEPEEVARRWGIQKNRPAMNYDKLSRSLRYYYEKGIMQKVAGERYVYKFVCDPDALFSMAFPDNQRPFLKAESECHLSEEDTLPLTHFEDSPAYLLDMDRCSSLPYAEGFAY
# How it was run: as §1
# [12] = target: HSF1 (Homo sapiens, UniProt Q00613 1-529); details: protein: recombinant; tags: N-terminal GST; chain copies: 3; dsDNA, one strand shown
# Chain of HSF1 (Q00613 whole entry): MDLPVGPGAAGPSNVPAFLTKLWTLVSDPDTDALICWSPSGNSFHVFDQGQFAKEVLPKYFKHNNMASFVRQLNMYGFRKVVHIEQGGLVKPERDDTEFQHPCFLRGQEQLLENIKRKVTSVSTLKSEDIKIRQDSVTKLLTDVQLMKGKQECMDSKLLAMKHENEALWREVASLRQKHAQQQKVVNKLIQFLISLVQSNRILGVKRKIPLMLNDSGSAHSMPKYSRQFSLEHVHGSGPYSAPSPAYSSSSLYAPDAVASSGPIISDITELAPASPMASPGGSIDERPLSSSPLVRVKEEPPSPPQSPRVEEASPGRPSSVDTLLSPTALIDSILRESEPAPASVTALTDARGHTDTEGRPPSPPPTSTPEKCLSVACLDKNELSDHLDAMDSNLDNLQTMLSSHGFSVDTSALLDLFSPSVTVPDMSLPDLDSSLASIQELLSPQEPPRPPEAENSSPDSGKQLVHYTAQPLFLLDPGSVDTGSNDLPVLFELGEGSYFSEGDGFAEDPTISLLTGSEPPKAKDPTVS
# How it was run: as §1
# [13] = target: T8, SPIC (Homo sapiens, UniProt Q8N5J4 1-248); details: protein: recombinant; tags: N-terminal GST; dsDNA, one strand shown
# T8 sequence: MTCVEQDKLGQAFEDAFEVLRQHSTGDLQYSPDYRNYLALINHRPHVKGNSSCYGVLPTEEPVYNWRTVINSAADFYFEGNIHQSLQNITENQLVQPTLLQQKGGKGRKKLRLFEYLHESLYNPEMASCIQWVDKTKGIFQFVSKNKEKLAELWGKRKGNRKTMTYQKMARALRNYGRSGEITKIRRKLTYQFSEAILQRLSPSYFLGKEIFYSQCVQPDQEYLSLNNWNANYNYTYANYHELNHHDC
# How it was run: as §1
# [14] = target: ELF4 (Homo sapiens, UniProt Q99607 1-663); details: protein: recombinant; tags: N-terminal GST; dsDNA, one strand shown
# Chain of ELF4 (Q99607 whole entry): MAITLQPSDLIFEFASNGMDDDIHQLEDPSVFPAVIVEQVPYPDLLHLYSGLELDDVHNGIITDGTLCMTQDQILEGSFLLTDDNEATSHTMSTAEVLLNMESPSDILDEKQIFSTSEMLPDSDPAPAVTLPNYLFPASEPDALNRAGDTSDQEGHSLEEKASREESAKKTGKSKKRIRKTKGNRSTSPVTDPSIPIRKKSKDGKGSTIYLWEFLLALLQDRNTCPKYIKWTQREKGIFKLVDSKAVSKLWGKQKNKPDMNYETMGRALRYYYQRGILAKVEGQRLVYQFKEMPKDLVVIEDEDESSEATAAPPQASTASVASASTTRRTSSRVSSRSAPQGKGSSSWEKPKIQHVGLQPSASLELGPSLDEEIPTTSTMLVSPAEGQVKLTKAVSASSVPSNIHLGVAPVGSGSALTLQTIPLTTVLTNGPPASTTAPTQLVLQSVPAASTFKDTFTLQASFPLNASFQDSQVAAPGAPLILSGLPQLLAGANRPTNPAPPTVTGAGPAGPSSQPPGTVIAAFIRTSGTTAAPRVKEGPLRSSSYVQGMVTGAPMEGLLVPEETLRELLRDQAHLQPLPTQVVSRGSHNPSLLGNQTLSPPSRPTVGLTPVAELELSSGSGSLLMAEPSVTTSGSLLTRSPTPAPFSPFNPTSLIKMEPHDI
# How it was run: as §1
# [15] = target: T9, ELK4 (Homo sapiens, UniProt P28324-2 1-405); details: protein: recombinant; tags: N-terminal GST; dsDNA, one strand shown
# T9 sequence: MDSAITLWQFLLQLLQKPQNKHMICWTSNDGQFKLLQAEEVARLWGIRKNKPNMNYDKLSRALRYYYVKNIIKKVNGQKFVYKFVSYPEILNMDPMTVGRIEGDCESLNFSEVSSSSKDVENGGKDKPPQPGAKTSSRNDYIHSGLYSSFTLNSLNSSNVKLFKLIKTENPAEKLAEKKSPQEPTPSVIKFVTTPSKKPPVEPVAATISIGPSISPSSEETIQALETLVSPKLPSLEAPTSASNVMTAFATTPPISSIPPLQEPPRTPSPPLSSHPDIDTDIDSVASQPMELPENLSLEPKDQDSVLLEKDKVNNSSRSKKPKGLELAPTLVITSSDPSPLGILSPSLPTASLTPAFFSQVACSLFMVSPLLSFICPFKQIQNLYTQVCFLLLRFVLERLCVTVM
# How it was run: as §1
# [16] = target: T10, ETV2 (Homo sapiens, UniProt O00321 1-342); details: protein: recombinant; tags: N-terminal GST; dsDNA, one strand shown
# T10 sequence: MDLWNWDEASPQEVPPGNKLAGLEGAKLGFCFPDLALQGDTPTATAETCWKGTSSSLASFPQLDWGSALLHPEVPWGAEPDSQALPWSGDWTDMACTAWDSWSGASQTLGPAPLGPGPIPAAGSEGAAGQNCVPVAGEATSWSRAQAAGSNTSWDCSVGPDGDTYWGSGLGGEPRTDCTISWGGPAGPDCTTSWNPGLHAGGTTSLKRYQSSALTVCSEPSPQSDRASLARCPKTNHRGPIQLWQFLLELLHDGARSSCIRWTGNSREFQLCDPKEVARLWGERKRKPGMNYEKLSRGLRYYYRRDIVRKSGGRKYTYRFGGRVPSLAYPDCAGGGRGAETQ
# How it was run: as §1
# [17] = target: T11, ELF3 (Homo sapiens, UniProt P78545 1-371); details: protein: recombinant; tags: N-terminal GST; dsDNA, one strand shown
# T11 sequence: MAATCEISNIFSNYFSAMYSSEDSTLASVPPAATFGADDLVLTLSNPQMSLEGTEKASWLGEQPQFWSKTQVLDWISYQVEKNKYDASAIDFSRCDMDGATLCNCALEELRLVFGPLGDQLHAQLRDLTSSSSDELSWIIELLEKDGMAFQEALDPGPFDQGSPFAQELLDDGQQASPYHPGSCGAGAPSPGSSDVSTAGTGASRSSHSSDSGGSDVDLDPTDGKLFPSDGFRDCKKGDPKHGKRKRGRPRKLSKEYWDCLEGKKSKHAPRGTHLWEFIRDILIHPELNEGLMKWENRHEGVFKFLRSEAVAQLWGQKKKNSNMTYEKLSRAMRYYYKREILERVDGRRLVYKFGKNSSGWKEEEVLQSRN
# How it was run: as §1
# [18] = target: CRX (Homo sapiens, UniProt O43186 1-299); details: protein: recombinant; tags: N-terminal GST; dsDNA, one strand shown
# Chain of CRX (O43186 whole entry): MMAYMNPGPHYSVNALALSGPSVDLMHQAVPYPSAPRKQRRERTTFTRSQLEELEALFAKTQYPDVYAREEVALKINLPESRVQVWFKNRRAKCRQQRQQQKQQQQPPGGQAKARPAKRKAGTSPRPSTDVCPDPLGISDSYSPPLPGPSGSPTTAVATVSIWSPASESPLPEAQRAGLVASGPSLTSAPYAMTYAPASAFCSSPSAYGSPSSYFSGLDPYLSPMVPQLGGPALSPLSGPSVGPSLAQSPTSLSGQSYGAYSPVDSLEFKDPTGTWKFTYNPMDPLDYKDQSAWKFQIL
# How it was run: as §1
# [19] = target: ETV1 (Homo sapiens, UniProt P50549 1-477); details: protein: recombinant; tags: N-terminal GST; dsDNA, one strand shown
# Chain of ETV1 (P50549 whole entry): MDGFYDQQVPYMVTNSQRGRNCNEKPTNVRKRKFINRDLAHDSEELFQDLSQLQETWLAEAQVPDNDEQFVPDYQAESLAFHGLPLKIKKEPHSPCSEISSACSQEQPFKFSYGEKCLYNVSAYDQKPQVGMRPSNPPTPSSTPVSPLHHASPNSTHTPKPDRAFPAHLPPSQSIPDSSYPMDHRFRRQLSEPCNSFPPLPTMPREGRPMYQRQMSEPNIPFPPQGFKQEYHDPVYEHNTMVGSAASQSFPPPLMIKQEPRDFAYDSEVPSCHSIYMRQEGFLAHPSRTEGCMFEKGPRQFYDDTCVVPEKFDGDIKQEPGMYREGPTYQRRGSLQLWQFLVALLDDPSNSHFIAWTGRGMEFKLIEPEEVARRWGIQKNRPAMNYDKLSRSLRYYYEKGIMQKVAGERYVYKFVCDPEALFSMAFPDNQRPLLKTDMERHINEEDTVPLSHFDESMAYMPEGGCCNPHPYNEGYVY
# How it was run: as §1
sequence,measurement,setting,value
ATCTTG,binding signal,[1],"1.35 fold enrichment (6-mer frequency, TF over GST control)"
same,binding signal,[2],"1.38 fold enrichment (6-mer frequency, TF over GST control)"
same,binding signal,[3],"1.27 fold enrichment (6-mer frequency, TF over GST control)"
same,binding signal,[4],"1.39 fold enrichment (6-mer frequency, TF over GST control)"
same,binding signal,[5],"1.33 fold enrichment (6-mer frequency, TF over GST control)"
same,binding signal,[6],"1.35 fold enrichment (6-mer frequency, TF over GST control)"
same,binding signal,[7],"1.3 fold enrichment (6-mer frequency, TF over GST control)"
same,binding signal,[8],"1.31 fold enrichment (6-mer frequency, TF over GST control)"
same,binding signal,[9],"1.41 fold enrichment (6-mer frequency, TF over GST control)"
same,binding signal,[10],"1.33 fold enrichment (6-mer frequency, TF over GST control)"
same,binding signal,[11],"1.2 fold enrichment (6-mer frequency, TF over GST control)"
same,binding signal,[12],"1.43 fold enrichment (6-mer frequency, TF over GST control)"
same,binding signal,[13],"1.39 fold enrichment (6-mer frequency, TF over GST control)"
same,binding signal,[14],"1.33 fold enrichment (6-mer frequency, TF over GST control)"
same,binding signal,[15],"1.39 fold enrichment (6-mer frequency, TF over GST control)"
same,binding signal,[16],"1.35 fold enrichment (6-mer frequency, TF over GST control)"
same,binding signal,[17],"1.5 fold enrichment (6-mer frequency, TF over GST control)"
same,binding signal,[18],"1.54 fold enrichment (6-mer frequency, TF over GST control)"
same,binding signal,[19],"1.25 fold enrichment (6-mer frequency, TF over GST control)"

# — PMC7862700, “An all-to-all approach to the identification of sequence-specific readers for epigenetic DNA modifications on cytosine”
